Compounds with a hit are over-represented: about 19% of the library has one in this group of screens.
DT40 TDP1 CPT – DT40-hTDP1 cell growth loss with CPT. chicken DT40 Tdp1-/-;hTDP1 cells + 20 nM CPT, ATP luminescence, 48 h. 12% of 420,000 active. Potency, µM (titrated, usually from 46.2 µM), usual class: inhibitors; further: nearly all actives have a fitted effect of over 55% in size
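Chicken DT40 Tdp1-/- cells stably complemented with human TDP1 were seeded at 400 cells/well in medium containing 20 nM camptothecin, exposed to pin-transferred compounds, and grown at 37 °C for at least 48 hr. Viability was read as ATP luminescence.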
HT1080 IDH1KD tx – HT-1080 IDH1 knockdown cell toxicity (counter line). HT-1080 IDH1 knockdown viability, ATP luminescence, 48 h. Potency, µM (doses to about 46.1 µM), actives largely listed as cytotoxic. 2% of 360,000 active. AID 686971
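After a 2 h attachment period, IDH1KD HT-1080 cells took pin-transferred compound for 48 h at 37 °C; ATP-based luminescence after 10 min room-temperature reagent incubation reported viability.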
KB-3-1 cytotox – kills parental KB-3-1 adenocarcinoma cells. KB-3-1 viability, CellTiter-Glo ATP luminescence, 72 h. Potency, µM (titrated, usually from 46.1 µM), usual class: cytotoxic. 1.4% of 400,000 active. AID 1347075; further: nearly all actives have a fitted effect of over 60% in size
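Luminescent ATP read-out (CellTiter-Glo) measures survival of drug-naive KB-3-1 cells after 72 h compound exposure at 37 °C. Titration series was screened from lowest to highest concentration, with DMSO vehicle plates as background controls.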
KB-V1 cytotox – kills drug-selected multidrug resistant KB-V1 cells | KB-V1 MDR cells viability, CellTiter-Glo, 72 h | Potency, µM (top dose mostly 46.1 µM), most hits filed as cytotoxic | 3.4% of 400,000 active | AID 1347076; further: nearly all actives have a fitted effect of over 60% in size
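Potencies derive from concentration-effect curves fitted to normalized luminescence (CellTiter-Glo) of KB-V1 cells treated for 72 h at 37 degrees C in phenol-red-free DMEM containing 10% FBS.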
HT1080-NT tox – kills 2HG-producing HT-1080-NT fibrosarcoma cells; 1.6% of 360,000 active; HT-1080-NT fibrosarcoma viability, CellTiter-Glo ATP luminescence, 48 h; AID 686970; Potency, µM (series often up to 46.1 µM), most hits filed as cytotoxic;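 further: NT is the 2HG producing partner of a matched IDH1 knockdown line; nearly all actives have a fitted effect of over 55% in size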
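Luminescent CellTiter-Glo readout after 48 hours of compound exposure at 37 degrees C defined viability of HT-1080-NT cells. Activity was normalized to DMSO wells and cell-free media wells; concentration-response curves were fitted and assigned curve classes.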
DT40 TDP1 no CPT – qHTS for Inhibitors of human tyrosyl-DNA phosphodiesterase 1 (TDP1): qHTS in cells in absence of CPT; DT40 Tdp1-/- hTDP1 cells, no CPT, ATP luminescence, 48 h; Potency, µM (top dose mostly 46.2 µM), most hits filed as inhibitors; 15% of 420,000 active; AID 686978, 2013; further: nearly all actives have a fitted effect of over 55% in size
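DT40 Tdp1-/-;hTDP1 cells, no CPT (DMSO vehicle only), 400 cells/well; compounds pin-transferred; ≥48 hr, 37 °C; CellTiter-Glo 30 min RT dark, luminescence read.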
Each line names hits and unclear results; the compound was inactive in the other large screens. The call rests on the fitted dose curve; in most records, active means well fitted curve in the direction sought with a large enough effect; inconclusive means small, poorly fitted or top-dose-only effect, or another doubt; inactive means no such curve, though single readings can be large; an effect the other way counts as inactive or inconclusive.

O=C(NCCS(=O)(=O)NCCCc1ccccc1)c1ccccc1	none
CC1C(=O)N(Cc2cn(CCC3OCCCO3)nn2)CCS(=O)(=O)N1Cc1ccc(-c2ccc(Cl)nc2)cc1 (configuration not stated)	DT40 TDP1 CPT inconclusive, DT40 TDP1 no CPT inconclusive
CC(C)(C)C(=O)N1CCC(O)(CS(=O)(=O)c2ccc(Cl)c(Cl)c2)CC1	KB-V1 cytotox inconclusive
Cc1cccc(NC(=O)c2cc(NC(=O)c3ccco3)ccc2Cl)n1	none
CC(C)(C)c1ccc(C2CC2C(=O)N/N=C\c2ccc[nH]2)cc1 (configuration not stated)	DT40 TDP1 CPT inconclusive, HT1080 IDH1KD tx 1.6µM, KB-3-1 cytotox 15µM, KB-V1 cytotox inconclusive, HT1080-NT tox 2.6µM, DT40 TDP1 no CPT inconclusive
COc1ccc(NS(=O)(=O)c2ccc(N3CCOCC3)c(NC(=O)C(C)C)c2)cc1	DT40 TDP1 CPT 16µM, KB-3-1 cytotox inconclusive, KB-V1 cytotox 18µM, DT40 TDP1 no CPT 18µM
CN(CC(=O)Nc1ccc(Cl)c(C(F)(F)F)c1)C(=O)c1cccs1	DT40 TDP1 CPT inconclusive, DT40 TDP1 no CPT 16µM
COc1ccc(CNC(=O)c2cc(-c3ccncc3)nc3c(C)cc(C)cc23)cc1OC	DT40 TDP1 CPT inconclusive, KB-V1 cytotox 23µM, DT40 TDP1 no CPT inconclusive
Cc1ccc(OCC(=O)Nc2ccc(NC(=O)c3ccccc3)c(C)c2)cc1	DT40 TDP1 CPT inconclusive
CC1CN(C(=O)c2cc(S(=O)(=O)N(C)c3ccc(F)cc3)ccc2Cl)CC(C)O1 (configuration not stated)	DT40 TDP1 CPT 2.3µM, DT40 TDP1 no CPT 1µM
COc1ccccc1C(=O)Nn1c(C2CCC2)nc2ccccc2c1=O	DT40 TDP1 CPT 13µM, HT1080 IDH1KD tx inconclusive, KB-V1 cytotox inconclusive, DT40 TDP1 no CPT inconclusive
Cc1cccc(/C=N/NC(=O)c2c(-c3ccccc3)noc2C)c1O	DT40 TDP1 CPT 18µM, HT1080 IDH1KD tx inconclusive, KB-3-1 cytotox inconclusive, HT1080-NT tox inconclusive, DT40 TDP1 no CPT 2.9µM
O=C(Cc1cccc(NC(=O)C2CCN(S(=O)(=O)c3cccc([N+](=O)[O-])c3)CC2)c1)Nc1cccc(C(=O)N2CCOCC2)c1	KB-V1 cytotox inconclusive
CCN1C(N(C)CCc2cccs2)=N[C@@H](c2ccccc2)C(C(=O)OC)=C1C	DT40 TDP1 CPT inconclusive, DT40 TDP1 no CPT inconclusive
COc1cc(N2C(=O)c3ccccc3C2=O)c(Cl)cc1C(=O)OCC(=O)N(C)C	none
CCC1CN(CCNC(=O)c2cccc3nccnc23)Cc2cc(OC)ccc2O1 (configuration not stated)	DT40 TDP1 no CPT inconclusive (no result: HT1080 IDH1KD tx, KB-3-1 cytotox, KB-V1 cytotox, HT1080-NT tox)
CC(C)Cn1c(N)c(C(=O)COC(=O)c2cc(C(F)(F)F)nc3ccccc23)c(=O)n(C)c1=O	DT40 TDP1 CPT 8.2µM, KB-V1 cytotox inconclusive, DT40 TDP1 no CPT 18.4µM
CCOC(=O)C1(Cc2cccc(Cl)c2)CCCN(C(=O)c2ccoc2C)C1 (configuration not stated)	DT40 TDP1 CPT 21µM, DT40 TDP1 no CPT 18µM
CCCNC(=O)Cn1c(=O)oc2cc(S(=O)(=O)N3CCCC3)ccc21	none
N#CCCn1c2ccccc2c2nc3ccccc3nc21	DT40 TDP1 CPT inconclusive, DT40 TDP1 no CPT 9.2µM
COc1ccc(-c2nc(NC(=O)c3c(C)noc3C)sc2C)cc1	DT40 TDP1 CPT 10.3µM, KB-V1 cytotox inconclusive, DT40 TDP1 no CPT 20.6µM
COc1ccc(N2C(=O)CC(Sc3ncccc3C(=O)O)C2=O)cc1 (configuration not stated)	none
O=C(CN1C(=O)C2C3C=CC(C3)C2C1=O)Nc1nc2ccccc2[nH]1 (configuration not stated)	none
COc1ccc2nc(NC(C)=O)sc2c1	DT40 TDP1 CPT inconclusive, DT40 TDP1 no CPT inconclusive
CCCNC(=O)Nc1cc(C(=O)NCc2cccc(OCC)c2)ccc1N1CCCC1	none (no result: HT1080 IDH1KD tx, HT1080-NT tox)
COC(=O)[C@@]1(Cc2ccc(F)cc2)[C@H]2c3cc(C(=O)N(C)C)n(C)c3C[C@H]2CN1C(=O)c1ccccc1	DT40 TDP1 CPT inconclusive, KB-V1 cytotox inconclusive, DT40 TDP1 no CPT inconclusive
Cc1cc(C(=O)COC(=O)c2ccc(NC(=O)CC#N)cc2)c(C)n1C1CC1	DT40 TDP1 CPT 20.6µM, DT40 TDP1 no CPT 20.6µM
CC1=NN(C(=O)COc2cc(C)ccc2C(C)C)C(O)(c2ccccc2)C1 (configuration not stated)	DT40 TDP1 CPT 5.8µM, HT1080 IDH1KD tx inconclusive, KB-V1 cytotox inconclusive, HT1080-NT tox inconclusive, DT40 TDP1 no CPT 26µM
CCN(C(=O)Cn1c(=O)oc2cc(S(=O)(=O)N3CCCCCC3)ccc21)c1cccc(C)c1	DT40 TDP1 CPT inconclusive, DT40 TDP1 no CPT 21µM (no result: HT1080 IDH1KD tx, KB-3-1 cytotox, KB-V1 cytotox, HT1080-NT tox)
Cc1ccccc1Nc1nnc(SCC2CCCCO2)s1 (configuration not stated)	DT40 TDP1 CPT inconclusive, DT40 TDP1 no CPT 18µM
CSc1ccc(-c2nc(CN3CCCCC3c3cccnc3)c(C)o2)cc1 (configuration not stated)	DT40 TDP1 CPT inconclusive, DT40 TDP1 no CPT inconclusive
COC(=O)N/N=C/c1c[nH]c2ccccc12	none
Cc1ccc(N(C(=O)Cn2nnc(-c3ccccc3)n2)C(C(=O)NC2CCCCC2)c2ccccn2)cc1C (configuration not stated)	DT40 TDP1 CPT inconclusive, KB-V1 cytotox 1.2µM, DT40 TDP1 no CPT inconclusive
COC(=O)c1c(-c2cccs2)csc1NC(=O)c1ccc(OC)c(OC)c1	DT40 TDP1 CPT 12µM, DT40 TDP1 no CPT 9.2µM (no result: HT1080 IDH1KD tx, HT1080-NT tox)
O=C(COC(=O)/C=C/c1ccc2ccccc2n1)NNC(=O)c1ccccc1	DT40 TDP1 CPT inconclusive, DT40 TDP1 no CPT 26µM
COC(=O)c1c(NC(=O)c2ccccc2)sc2c1CC(C)(C)NC2(C)C	none

High-throughput results deposited in PubChem BioAssay by National Center for Advancing Translational Sciences (NCATS).
